Results as given in PubChem BioAssay (Tox21).
Several values for one entry are separate records, joined by “and”; a condition that tells them apart may be missing. Equal values may be shown once. Results filed as inconclusive are left out. A call without a number means that no potency is given here. Some compounds were tested as several samples or in several runs, with calls that do not always agree. Activity calls are given as the source filed them. Unless noted, the call rests on the fitted dose curve; in most records, active means well fitted curve in the direction sought with a large enough effect in the repeat runs; inconclusive means weak or mixed curves; inactive means no such curve, though single readings can be large; an effect the other way counts as inactive or inconclusive.

Columns and labels:
[1] = qHTS assay to identify small molecule agonists of the RXR signaling pathway - cell viability counter screen (AID 1159529); further: nearly all actives have a fitted effect of over 50% in size; further: potency means the concentration at half of the fitted maximal effect
How it was run: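 RXR-alpha-UAS-bla HEK 293T cells in medium with 2% charcoal-stripped FBS were pre-incubated 5 hr, then compound-treated 16 hr at 37 C. Viability was read by CellTiter-Glo luminescence in the same wells as the beta-lactamase assay, with tetraoctyl ammonium bromide as positive control.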

[2] = qHTS assay to identify small molecule antagonists of the retinoid acid receptor (RAR) signaling pathway - cell viability counter screen (AID 1159551); further: nearly all actives have a fitted effect of over 35% in size; further: potency means the concentration at half of the fitted maximal effect
How it was run: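 Measured by luminescent ATP detection, viability reflects C3RL4 cells treated 6 h at 37 C with test chemicals in the presence of 1 uM (final) retinol.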

[3] = qHTS assay to identify small molecule antagonists of the estrogen related receptor (ERR) signaling pathway - cell viability counter screen (AID 1224818); further: series mostly up to about 46 µM
How it was run: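 Compounds dissolved in DMSO were applied to ERR cells seeded at 2,000 per well 6 h earlier. Cell viability followed 17.5 h later via 30-min CellTiter-Fluor fluorescence.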

[4] = qHTS assay to identify small molecule antagonists of the estrogen related receptor signaling pathway with the pleiotropic PPARgamma coactivator (PGC) cell viability counter screen (AID 1224822; further: potency means the concentration at half of the fitted maximal effect)
How it was run: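 Counter screen for cell viability: PGC/ERR cells, 6 h pre-incubation after plating, 17.5 h compound exposure at 37 C, fluorescence from CellTiter-Fluor after 30 min.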

[5] = molecular target: Luciferin 4-monooxygenase (Photinus pyralis) (UniProt P08659); assay: qHTS assay to identify small molecule inhibitors of firefly luciferase (AID 1224835); further: nearly all actives have a fitted effect of over 25% in size; further: potency means the concentration at half of the fitted maximal effect
How it was run: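 Quantitative HTS format; KM concentrations of both substrates. Purified P. pyralis FLuc activity quantified from luminescence images.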

[6] = qHTS assay to identify small molecule agonists of the constitutive androstane receptor (CAR) signaling pathway - cell viability counter screen (AID 1224836); further: nearly all actives have a fitted effect of over 45% in size; further: potency means the concentration at half of the fitted maximal effect
How it was run: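 HepG2 cells stably carrying hCAR and a CYP2B6-2.2kb reporter; 15-concentration compounds plus PK11195 (final 0.75 uM), 23 hr at 37 C/5% CO2. Viability read by CellTiter-Fluor fluorescence.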

[7] = qHTS assay to identify small molecule antagonists of the constitutive androstane receptor (CAR) signaling pathway - cell viability counter screen (AID 1224837); further: nearly all actives have a fitted effect of over 45% in size; further: potency means the concentration at half of the fitted maximal effect
How it was run: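 To flag cytotoxic false antagonists, HepG2 hCAR/CYP2B6-2.2kb cells were treated 23 hr with 15-concentration compound series and 50 nM CITCO at 37 C/5% CO2; CellTiter-Fluor fluorescence was the measured end point.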

[8] = molecular target: Nuclear receptor subfamily 1 group I member 3 (Homo sapiens) (UniProt Q14994); assay: qHTS assay to identify small molecule antagonists of the constitutive androstane receptor (CAR) signaling pathway (AID 1224838);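 further: HepG2 cells stably expressing hCAR with CYP2B6 luciferase reporter stimulated by CITCO; nearly all actives have a fitted effect of over 40% in size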; further: potency means the concentration at half of the fitted maximal effect
How it was run: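 Human hepatoma HepG2 cells expressing hCAR and a CYP2B6 promoter (2.2 kb) luciferase construct; compound titration (15 points) with 50 nM CITCO final, 24 h at 37 C/5% CO2; luminescence via ONE-Glo after 30 min at room temperature.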

[9] = molecular target: Nuclear receptor subfamily 1 group I member 3 (Homo sapiens) (UniProt Q14994); assay: qHTS assay to identify small molecule agonists of the constitutive androstane receptor (CAR) signaling pathway (AID 1224839); further: nearly all actives have a fitted effect of over 15% in size; further: potency means the concentration at half of the fitted maximal effect
How it was run: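 HepG2 cells stably co-transfected with hCAR and a CYP2B6-2.2kb luciferase reporter; compounds at 15 concentrations with 0.75 uM PK11195 present. After 24 hr at 37 C, luciferase read by ONE-Glo luminescence.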

[10] = qHTS assay to identify small molecule antagonists of the estrogen related receptor signaling pathway with the pleiotropic PPARgamma coactivator (PGC) from Tox21 10K library - cell viability counter screen (AID 1224840; active means well fitted cell-killing curve with a large enough effect in the repeat runs, not every such curve was filed as active; further: nearly all actives have a fitted effect of over 40% in size; further: potency means the concentration at half of the fitted maximal effect)
How it was run: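 Seeded PGC/ERR cells (2,000/well, 6 h, 37 C/5% CO2) get compound by pin tool; 17.5 h incubation at 37 C; CellTiter-Fluor added, 30 min, fluorescence measured.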

[11] = molecular target: Thyrotropin receptor (Homo sapiens) (UniProt P16473); assay: qHTS assay to identify small molecule agonists of the thyroid stimulating hormone receptor (TSHR) signaling pathway (AID 1224843; calls by dose curve; further: nearly all actives have a fitted effect of over 45% in size)
How it was run: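 Using 15 concentrations per compound in triplicate, cAMP production was monitored in TSHR-HEK293 cells after 30 min compound incubation at RT; HTRF reagents followed, with fluorescence intensity recorded after 1 h.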

[12] = qHTS assay to identify small molecule antagonists of the retinoic acid receptor (RAR) signaling pathway (AID 1159552; further: nearly all actives have a fitted effect of over 50% in size; further: potency means the concentration at half of the fitted maximal effect)
How it was run: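 Retinol signaling pathway inhibitors screened in C3RL4 RARE-luciferase reporter cells seeded overnight at 37 C, then compounds added with 1 uM (final) retinol as pathway substrate. After 6 hr at 37 C, luciferase luminescence read after 30 min at room temperature.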

[13] = qHTS assay to identify small molecule antagonists of the estrogen related receptor (ERR) signaling pathway (AID 1224819;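 further: luminescence from an ERR-driven luciferase reporter measured with One-Glo reagent; series mostly up to about 46 µM; nearly all actives have a fitted effect of over 50% in size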)
How it was run: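 Compounds dissolved in DMSO were pin-transferred onto ERR cells that had been plated 6 h earlier, and cells were then incubated 18 h at 37 C; signal was luciferase luminescence via One-Glo.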

[14] = system: estrogen-related receptor alpha (ERRalpha) with PGC-1alpha coactivator, human; assay: qHTS assay to identify small molecule antagonists of the estrogen related receptor signaling pathway with the pleiotropic PPARgamma coactivator (PGC) (AID 1224821; calls by dose curve;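 further: series mostly up to about 46 µM; lower luminescence signal means antagonism of PGC/ERR signalling; nearly all actives have a fitted effect of over 50% in size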)
How it was run: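 PGC/ERR reporter cells; 6 h pre-incubation 37 C/5% CO2; pin-tool compound in DMSO, 18 h 37 C; One-Glo added, 30 min RT; luminescence read. qHTS antagonist mode.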

[15] = qHTS assay to identify small molecule agonists of the estrogen related receptor signaling pathway with the pleiotropic PPARgamma coactivator (PGC) (AID 1224823)
How it was run: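 Luminescence readout (One-Glo, 30 min RT) from PGC/ERR cell line treated 18 h at 37 C with pin-tool-delivered DMSO compound solutions; cells plated 6 h before dosing. Quantitative HTS format.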

[16] = qHTS assay to identify small molecule antagonists of the estrogen related receptor signaling pathway with the pleiotropic PPARgamma coactivator (PGC) from Tox21 10K library (AID 1224841; call rule not given here; further: potency means the concentration at half of the fitted maximal effect)
How it was run: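 Test chemicals dissolved in DMSO were applied to pre-incubated (6 h) PGC/ERR cells at 2,000 cells/well for an 18 h, 37 C treatment; reporter luminescence was then read using One-Glo.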

[17] = qHTS assay to identify small molecule antagonists of the estrogen related receptor (ERR) signaling pathway from Tox21 library - cell viability counter screen (AID 1224834); further: nearly all actives have a fitted effect of over 30% in size; further: potency means the concentration at half of the fitted maximal effect
How it was run: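 Seeded ERR cells were rested 6 h at 37 C/5% CO2 before compounds, positive and negative controls or DMSO were added. Incubation continued for 17.5 h, and viability was then quantified by CellTiter-Fluor fluorescence.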

[18] = qHTS assay to identify small molecule agonists of the estrogen related receptor signaling pathway with the pleiotropic PPARgamma coactivator (PGC) from Tox21 10K library (AID 1224842); further: nearly all actives have a fitted effect of over 15% in size
How it was run: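 PGC/ERR reporter cells (NTP line) were seeded 2,000 per well, rested 6 h at 37 C/5% CO2, then pin-dosed with compounds in DMSO for 18 h at 37 C; luciferase read by One-Glo luminescence after 30 min at room temperature.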

[19] = qHTS assay to identify small molecule agonists of the retinoic acid receptor (RAR) signaling pathway (AID 1159553)
How it was run: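 6 hr compound exposure (DMSO vehicle) of overnight-plated C3RL4 RARE-luc cells at 37 C; luminescence quantified after 30 min RT with luciferase reagent.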

[20] = qHTS assay to identify small molecule agonists of the estrogen related receptor (ERR) signaling pathway (AID 1224820)
How it was run: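 Luminescence readout (One-Glo, 30 min RT) from NTP-supplied ERR cell line exposed to compounds for 18 h at 37 C. Cells seeded 2,000 per well and pre-incubated 6 h before pin-tool compound transfer.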

Sequence of Thyrotropin receptor (Homo sapiens) (P16473 whole entry, looked up): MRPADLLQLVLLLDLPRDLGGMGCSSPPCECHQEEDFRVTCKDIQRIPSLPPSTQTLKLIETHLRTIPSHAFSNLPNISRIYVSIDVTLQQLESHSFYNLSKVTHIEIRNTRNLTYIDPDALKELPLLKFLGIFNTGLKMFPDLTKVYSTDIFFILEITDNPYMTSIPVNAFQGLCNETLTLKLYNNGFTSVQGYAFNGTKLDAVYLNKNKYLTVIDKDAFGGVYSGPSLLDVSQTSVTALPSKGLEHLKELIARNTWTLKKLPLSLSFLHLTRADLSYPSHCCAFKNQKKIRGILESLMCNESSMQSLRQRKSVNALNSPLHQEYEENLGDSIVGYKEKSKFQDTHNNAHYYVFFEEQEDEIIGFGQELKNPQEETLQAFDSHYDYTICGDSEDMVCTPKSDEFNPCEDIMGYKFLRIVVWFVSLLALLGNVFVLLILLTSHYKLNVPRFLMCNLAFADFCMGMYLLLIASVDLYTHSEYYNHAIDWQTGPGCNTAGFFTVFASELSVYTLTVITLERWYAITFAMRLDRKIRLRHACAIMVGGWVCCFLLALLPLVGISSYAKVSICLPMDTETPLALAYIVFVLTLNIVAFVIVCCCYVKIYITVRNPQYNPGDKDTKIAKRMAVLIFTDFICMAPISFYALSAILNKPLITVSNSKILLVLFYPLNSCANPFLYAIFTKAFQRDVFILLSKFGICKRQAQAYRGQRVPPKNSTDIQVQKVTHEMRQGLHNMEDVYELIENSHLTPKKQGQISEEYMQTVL
Sequence of Nuclear receptor subfamily 1 group I member 3 (Homo sapiens) (Q14994 whole entry, looked up): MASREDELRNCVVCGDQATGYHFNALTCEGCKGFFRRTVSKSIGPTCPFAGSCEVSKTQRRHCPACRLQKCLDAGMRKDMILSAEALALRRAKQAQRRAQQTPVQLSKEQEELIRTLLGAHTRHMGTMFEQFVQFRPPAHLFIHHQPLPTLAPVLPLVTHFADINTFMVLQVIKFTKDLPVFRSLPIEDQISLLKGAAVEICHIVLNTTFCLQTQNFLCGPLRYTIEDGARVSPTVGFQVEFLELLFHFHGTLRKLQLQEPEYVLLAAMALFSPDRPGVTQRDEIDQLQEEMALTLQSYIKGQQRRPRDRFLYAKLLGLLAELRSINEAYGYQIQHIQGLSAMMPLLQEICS
Sequence of Luciferin 4-monooxygenase (Photinus pyralis) (P08659 whole entry, looked up): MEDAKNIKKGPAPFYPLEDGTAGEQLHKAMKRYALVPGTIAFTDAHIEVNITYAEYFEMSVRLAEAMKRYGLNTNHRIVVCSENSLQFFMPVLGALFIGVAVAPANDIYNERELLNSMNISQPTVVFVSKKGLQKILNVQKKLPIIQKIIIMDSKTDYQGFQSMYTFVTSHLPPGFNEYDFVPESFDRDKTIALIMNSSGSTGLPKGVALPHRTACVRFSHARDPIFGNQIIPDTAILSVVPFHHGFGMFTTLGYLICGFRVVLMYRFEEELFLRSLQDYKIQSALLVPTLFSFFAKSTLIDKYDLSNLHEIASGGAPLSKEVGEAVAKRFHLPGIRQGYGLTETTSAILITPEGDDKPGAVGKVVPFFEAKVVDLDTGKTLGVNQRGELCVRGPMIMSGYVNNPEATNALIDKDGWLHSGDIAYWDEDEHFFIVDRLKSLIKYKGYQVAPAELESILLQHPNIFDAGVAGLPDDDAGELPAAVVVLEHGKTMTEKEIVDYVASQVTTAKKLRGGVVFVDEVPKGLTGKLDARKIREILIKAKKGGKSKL

SMILES	Potency [1]	Potency [2]	outcome [3]	Potency [4]	Potency [5]	Potency [6]	Potency [7]	Potency [8]	Potency [9]	Potency [10]	Potency [11]	Potency [12]	Potency [13]	outcome [14]	outcome [15]	Potency [16]	Potency [17]	Potency [18]	Potency [19]	outcome [20]
Cc1cn([C@H]2C=C[C@@H](CO)O2)c(=O)[nH]c1=O	inactive	inactive	inactive	inactive	inactive	inactive	inactive	inactive	inactive	inactive	inactive									
Nc1ccc(O)c([N+](=O)[O-])c1	inactive	inactive		inactive	79.6 µM (active)			12.2 µM (active)				inactive	inactive	inactive	inactive	inactive				
COc1cccc(O)c1O	inactive	inactive			inactive	inactive	inactive		inactive			56.6 µM (active)					63.5 µM (active)			
CCCCCCCCCCCCCCCC[N+](C)(C)Cc1ccccc1	17.9 µM (active) and 14 µM (active) and 4.25 µM (active)	79.4 µM (active) and 62.2 µM (active) and 29.8 µM (active)			inactive	inactive			inactive	63.1 µM (active) and 49.4 µM (active) and inactive		56.2 µM (active) and 27.8 µM (active) and 23.7 µM (active)				31.6 µM (active) and 24.8 µM (active) and 10.6 µM (active)	63.1 µM (active) and 49.4 µM (active) and 23.7 µM (active)	inactive		
CN1[C@@H]2CC(OC(=O)[C@H](CO)c3ccccc3)C[C@H]1[C@@H]1O[C@@H]12 (stereo not given in full)	inactive	inactive			inactive	inactive	inactive		inactive	inactive	inactive						inactive			
CCN(CC)C(=O)c1cccc(C)c1	inactive	inactive			inactive	inactive	inactive			inactive	inactive	inactive				inactive		inactive	inactive	
CC/C(=C(\c1ccccc1)c1ccc(OCCN(C)C)cc1)c1ccccc1	15.5 µM (active) [middle of 5 runs]	61.5 µM (active) and 61.1 µM (active) and 54.9 µM (active)		27.6 µM (active)							inactive	54.4 µM (active) [middle of 5 runs]					54.4 µM (active) and 54.9 µM (active) and 61.1 µM (active)			
O=c1[nH]cc(F)c(=O)[nH]1	45.3 µM (active) and inactive	inactive	inactive	inactive	41.5 µM (active) and inactive					44.9 µM (active) and inactive	inactive									
NS(=O)(=O)c1cc2c(cc1Cl)NCNS2(=O)=O	inactive	inactive	inactive	inactive	inactive	inactive	inactive			inactive	inactive		inactive	inactive	inactive	inactive	inactive	inactive		inactive
C1=CC2C3C=CC(C3)C2C1 (stereo not given)	inactive	inactive	inactive	inactive	inactive		inactive		inactive	inactive			inactive	inactive	inactive	60 µM (active)		inactive	inactive	inactive
CC(=O)Nc1c(I)c(NC(C)=O)c(I)c(C(=O)O)c1I	inactive	inactive				inactive	inactive			inactive	inactive						inactive		inactive	
CCCCNC(=O)NS(=O)(=O)c1ccc(C)cc1	inactive	inactive	inactive	inactive	inactive	inactive	inactive			inactive			inactive	inactive	inactive	inactive		inactive		inactive
C1CCC(C(CC2CCCCN2)C2CCCCC2)CC1 (stereo not given)	23.9 µM (active)	29.8 µM (active)			inactive				inactive	29.8 µM (active)		9.44 µM (active)					29.8 µM (active)	inactive		
CN1CCc2cccc3c2[C@H]1Cc1ccc(O)c(O)c1-3	18.3 µM (active)	69.3 µM (active)			inactive	49.1 µM (active) and 22.8 µM (active)	49.1 µM (active) and 22.8 µM (active)		15.5 µM (active) and 9.09 µM (active) and 15 µM (active)	30.9 µM (active) and 22.8 µM (active)						30.9 µM (active) and 20.4 µM (active) and 29.8 µM (active)	27.6 µM (active) and 22.8 µM (active) and 26.6 µM (active)	inactive		
C[C@](N)(Cc1ccc(O)c(O)c1)C(=O)O	inactive	inactive	inactive	inactive		inactive	inactive		inactive	inactive									inactive	
O=C(O)c1ccccc1	inactive	inactive			inactive	inactive	inactive	inactive	inactive	inactive	inactive						inactive			
CCCC[P+](CCCC)(CCCC)CCCC	inactive	inactive				inactive	inactive		inactive	inactive	inactive								inactive	
CN(C)CCOC(c1ccccc1)c1ccccc1	inactive	inactive	inactive	inactive	inactive	inactive	inactive			inactive	inactive								inactive	
CN(N=O)C(=O)N[C@@H]1[C@@H](O)[C@H](O)[C@@H](CO)O[C@@H]1O	inactive	inactive			inactive	inactive	inactive		inactive	inactive	inactive	inactive							inactive	
